Bioassay records from PubChem BioAssay.
mTORC1 inh – inhibitors of mTORC1 signaling in Tsc2-/- p53-/- MEF cells | Potency, µM (highest dose often 38.3 µM), for the others: at the highest dose activity change, negative = inhibition, most hits filed as inhibitors | Tsc2-/- p53-/- MEF, phospho-rpS6 immunofluorescence/PI, 24 h | AID 493208 | actives 0.78% (n = 44,000);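 further: plate controls were DMSO for no effect and rapamycin for full effect; nearly all actives have a fitted effect of over 50% in size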
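Tsc2-/-, p53-/- MEFs (empty-vector stable line) in DMEM + 10% FBS were treated with compounds 24 h at 37 degree Celsius, fixed, and immunostained for phospho-rpS6 (Alexa-488) with propidium iodide counterstain. Laser-scanning cytometry gave % positive cells, normalized against 7.5 nM rapamycin and DMSO.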
S16 F2sN tox – cytotoxicity in S16 Pmp22-F2sN Schwann cells; S16 Pmp22-F2sN Schwann cells viability, CellTiter-Glo, 24 h; Potency, µM (highest dose often 57.5 µM), inactives show at the highest dose activity change, negative = cytotoxicity, actives largely listed as cytotoxic; actives 0.48% (n = 43,000); further: on the % scale 0 is the no-effect control and ±100 the full control effect; nearly all actives have a fitted effect of over 65% in size
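Seed 500-1,000 S16 Pmp22-F2sN cells per well in phenol-red-free DMEM with 10% heat-inactivated FBS; pin-add 23 nL compound; incubate 24 h at 37C; add CellTiter-Glo, wait 15 min protected from light; read luminescence.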
PMP22 txn – PMP22 gene transcription modulation | Potency, µM (series often up to 57.5 µM), inactives show at the top dose activity change, negative = inhibition, hits mostly inhibitors | S16 Pmp22-F2sN Schwann cells (luciferase reporters placed in the Pmp22 gene), FLuc/NLuc coincidence luminescence, 24 h | actives 2% (n = 43,000); active means clear falling dose curves in both reporters; inconclusive means both reporters move, but less clearly or upward; inactive means either reporter flat; the % is the NLuc reporter signal; further: on the % scale 0 is the no-effect control and ±100 the full control effect
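S16(c9) Schwann cells with FLuc/NLuc coincidence reporter in the Pmp22 3' UTR; compounds pin-transferred, 24 h at 37C. Dual-luciferase read: FLuc first, then NLuc after Stop&Glo, each 10 min at room temperature.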
SKOV3 invasion – blocks SKOV3ip1 adhesion and invasion in omental model | Potency, µM (highest dose often 45.8 µM), inactives show top-dose activity change, negative = inhibition, usual class: inhibitors | SKOV3ip1-GFP adhesion/invasion on 3D omental model, fluorescence | AID 1963576 | actives 0.1% (n = 46,000);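 further: plate controls were DMSO wells for no effect and tomatine positive control wells for full effect; nearly all actives have a fitted effect of over 65% in size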
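Adhesion/invasion was scored as fixed GFP-labeled SKOV3ip1 cell counts (488/509 nm), normalized to DMSO and tomatine controls. Cancer cells in serum-free medium, with four compound doses (0.36-46 umol/L), sat 2 hr at RT then 16 hr at 37 C on a 48 hr fibroblast/mesothelial/ECM culture.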
HTT-AS act – HTT-AS promoter activation. AID 1508624. actives 0.24% (n = 48,000). Potency, µM (highest dose often 57.5 µM), inactives show top-dose activity change, positive = activation, most hits filed as activators. HEK293 HTT-AS promoter firefly luciferase reporter, 24 h; response scale: percent change from vehicle, -100% = no light; further: nearly all actives have a fitted effect of over 55% in size
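HEK293 Fluc reporter, 2,500 cells/well, 24 h pre-culture; cpds up to 57.5 uM final, 24 h 37 degrees C; Dual-Glo, 10 min RT; normalized vehicle = 0%, zero RLU = -100%.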
HTT promoter inh – inhibitors of huntingtin promoter activity | HEK293 HTT promoter firefly luciferase reporter, 24 h | Potency, µM (titrated, usually from 57.5 µM), inactives show at the highest dose activity change, negative = inhibition, hits mostly inhibitors | actives 0.93% (n = 48,000) | AID 1508623; further: nearly all actives have a fitted effect of over 50% in size
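Quantitative HTS used concentration series of up to 57.5 uM final on HEK293 luciferase reporter cells, 24 h at 37 degrees C. Readout was Dual-Glo firefly luminescence.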
* hit, by the source's call. Most compounds without a hit are left out; they make up all but 3.6% or so of the library. Unless noted, the call rests on the fitted dose curve; in most records, active means well fitted curve in the direction sought with a large enough effect; inconclusive means small, poorly fitted or top-dose-only effect, or another doubt; inactive means no such curve, though single readings can be large; an effect the other way counts as inactive or inconclusive. Potency means the concentration at half of the fitted maximal effect.

What do the screens show for `Cc1ccc(Nc2ncnc3sc4c(c23)CCC(C)C4)cc1C` (configuration not stated)?
mTORC1 inh: -16.5%; S16 F2sN tox: -1.8%; PMP22 txn: 2.5%; SKOV3 invasion: inactive; HTT-AS act: -3.1%; HTT promoter inh: -5.3%

What do the screens show for `CC1(c2ccc(Cl)cc2)CC(C)(C)N(C(=O)c2ccccc2)c2ccccc21` (configuration not stated)?
mTORC1 inh: -0.8%; S16 F2sN tox: -28.6%; PMP22 txn: inconclusive; SKOV3 invasion: inactive; HTT-AS act: -39.8%; HTT promoter inh: 25.1µM*

How did CN(C)c1ccc(Nc2ncnc3sc4c(c23)CCCC4)cc1 do in these assays?
mTORC1 inh: 0.0%; S16 F2sN tox: -14.9%; PMP22 txn: inconclusive; SKOV3 invasion: 13.1%; HTT-AS act: -78.6%; HTT promoter inh: 11.2µM*

What do the screens show for `CN(C)c1ccc(C2Nc3ccc4ccccc4c3C3=C2C(=O)CC(C)(C)C3)cc1Br` (configuration not stated)?
SKOV3 invasion: 5.0%; HTT-AS act: -15.5%; HTT promoter inh: -12.5%

Results for CCC(=O)N1c2ccccc2C(C)(c2ccccc2)CC1(C)C (configuration not stated) ?
mTORC1 inh: -7.3%; S16 F2sN tox: -1.2%; PMP22 txn: -3.1%; SKOV3 invasion: 16.4%; HTT-AS act: -3.9%; HTT promoter inh: 9.8%

What do the screens show for `Cc1c(NC(=O)OC[C@@H]2COCCN2)cn2ncnc(Nc3ccc4c(cnn4Cc4cccc(F)c4)c3)c12`?
SKOV3 invasion: -15.3%; HTT-AS act: -35.1%; HTT promoter inh: -24.3%

What do the screens show for `Cc1ccc(C2CC(=O)Nc3cc4c(cc32)OCCO4)cc1` (configuration not stated)?
mTORC1 inh: -16.8%; S16 F2sN tox: -4.0%; PMP22 txn: -26.8%; SKOV3 invasion: -5.7%; HTT-AS act: -25.7%; HTT promoter inh: inconclusive

What do the screens show for `CC(=O)Nc1ccc(NC(=O)c2nc(SCc3ccccc3C)ncc2Cl)cc1`?
mTORC1 inh: -6.1%; S16 F2sN tox: 6.0%; PMP22 txn: inconclusive; SKOV3 invasion: -8.6%; HTT-AS act: -15.8%; HTT promoter inh: -6.9%

How did COc1ccc(OC)c(C2c3c(-c4ccc(Br)cc4)n[nH]c3C(=O)N2c2ccc(Cl)cc2)c1 (configuration not stated) do in these assays?
mTORC1 inh: -12.4%; S16 F2sN tox: inconclusive; PMP22 txn: inconclusive; SKOV3 invasion: inconclusive; HTT-AS act: -40.1%; HTT promoter inh: -27.0%

How did Cc1ccc(NC(=O)c2nc(S(=O)(=O)Cc3ccc(F)cc3)ncc2Cl)cc1C do in these assays?
mTORC1 inh: inconclusive; S16 F2sN tox: 10µM*; PMP22 txn: 7.27µM*; SKOV3 invasion: 11.2µM*; HTT-AS act: -69.2%; HTT promoter inh: inconclusive

What do the screens show for `O=c1ccn([C@@H]2O[C@H](CO)[C@H](O)[C@@H]2F)c(=O)[nH]1`?
SKOV3 invasion: 2.3%; HTT-AS act: -32.1%; HTT promoter inh: inconclusive

How did COc1ccc(NC(=O)CSc2nc(-c3ccco3)cc(C(F)(F)F)n2)cc1OC do in these assays?
mTORC1 inh: -17.2%; S16 F2sN tox: inconclusive; PMP22 txn: inconclusive; SKOV3 invasion: -11.0%; HTT-AS act: -91.5%; HTT promoter inh: 2.24µM*

What do the screens show for `CCN1CCN(c2cc(C)c3cc(NC(=O)/C=C/c4ccc(C)cc4)ccc3n2)CC1`?
mTORC1 inh: 18.5µM*; S16 F2sN tox: inconclusive; PMP22 txn: inconclusive; SKOV3 invasion: inconclusive; HTT-AS act: 5.0%; HTT promoter inh: -9.2%

What do the screens show for `CC[C@@]1(O)C[C@H](O[C@H]2C[C@H](N(C)C)[C@H](O[C@H]3C[C@H](O)[C@H](O[C@H]4CCC(=O)[C@H](C)O4)[C@H](C)O3)[C@H](C)O2)c2c(cc3c(c2O)C(=O)c2c(O)cccc2C3=O)[C@@H]1C(=O)OC`?
SKOV3 invasion: 5.8%; HTT-AS act: -25.1%; HTT promoter inh: -1.9%

How did N#Cc1c(NC(=O)c2cccc3ccccc23)sc2c1CCCC2 do in these assays?
SKOV3 invasion: 59.3%; HTT-AS act: -31.9%; HTT promoter inh: -29.7%

How did COc1ccc(NC(=O)CCS(=O)(=O)c2nc(-c3cccs3)cc(C(F)(F)F)n2)cc1OC do in these assays?
mTORC1 inh: 13.1µM*; S16 F2sN tox: inconclusive; PMP22 txn: inconclusive; SKOV3 invasion: inconclusive; HTT-AS act: -93.8%; HTT promoter inh: inconclusive

Results for O=C(COc1ccc(Br)cc1Cl)Nc1ncn[nH]1 ?
mTORC1 inh: -3.6%; S16 F2sN tox: -1.8%; PMP22 txn: 1.6%; SKOV3 invasion: 13.4%; HTT-AS act: 8.91µM*; HTT promoter inh: 72.0%

What do the screens show for `Cc1ccc2nc(-c3ccc(C)c(NC(=O)CSc4ccc(Cl)cc4)c3)oc2c1`?
mTORC1 inh: -2.1%; S16 F2sN tox: 7.9%; PMP22 txn: -13.4%; SKOV3 invasion: 1.0%; HTT-AS act: 6.31µM*; HTT promoter inh: 14.6%

How did CCCCN(CC)C(=O)CSc1nc2n[nH]c(C)c2c(=N)n1-c1cccc(Cl)c1 do in these assays?
mTORC1 inh: -3.4%; S16 F2sN tox: inconclusive; PMP22 txn: 13.4µM*; SKOV3 invasion: -9.0%; HTT-AS act: -47.5%; HTT promoter inh: inconclusive

What do the screens show for `CCc1ccc(OCC(=O)Nc2ncn[nH]2)c(Br)c1`?
mTORC1 inh: -3.5%; S16 F2sN tox: -3.0%; PMP22 txn: -12.8%; SKOV3 invasion: 12.5%; HTT-AS act: 25.1µM*; HTT promoter inh: 54.5%

What do the screens show for `OC1(c2ccccc2)CCNCC1`?
HTT-AS act: -3.0%; HTT promoter inh: -4.4%

What do the screens show for `CCCc1oc2ccc(NS(=O)(=O)c3ccc(OCC)cc3)cc2c1C(=O)OCC`?
mTORC1 inh: 14.7µM*; S16 F2sN tox: -26.9%; PMP22 txn: inconclusive; SKOV3 invasion: -1.2%; HTT-AS act: -38.7%; HTT promoter inh: inconclusive

How did Cc1nc2cc(-c3cccc(F)c3)nn2c(C)c1CCC(=O)NCCc1ccccc1 do in these assays?
mTORC1 inh: 4.4%; S16 F2sN tox: 1.9%; PMP22 txn: -28.4%; SKOV3 invasion: -1.3%; HTT-AS act: -61.8%; HTT promoter inh: inconclusive
